PubChem BioAssay (Tox21)
Results filed as inconclusive are left out. Entries that show only a call come without a potency. Active and inactive are the calls of the source. Unless noted, calls follow the shape of the dose curve; as a rule, active = well fitted curve in the direction sought with a large enough effect in the repeat runs; inconclusive = weak or mixed curves; inactive = no such curve, though single readings can be large; an effect the other way counts as inactive or inconclusive.

How the values were obtained:
[1] = qHTS assay to identify small molecule antagonists of the peroxisome proliferator-activated receptor gamma (PPARg) signaling pathway - cell viability counter screen (AID 743194); also: nearly all actives have a fitted effect of over 55% in size
Outline: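 Viability was measured as CellTiter-Glo luminescence in GeneBLAzer PPARg UAS-bla HEK293H cells. These cells had been exposed 17 h at 37 C to compounds together with rosiglitazone at 50 nM final, with the beta-lactamase readout taken in the same wells.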

[2] = qHTS assay for small molecule agonists of the antioxidant response element (ARE) signaling pathway (AID 743202; active = well fitted activation curve with a large enough effect in the signal ratio in the repeat runs, not every such curve was filed as active; the % refers to the signal ratio; also: potency is read from the fitted curve at half-maximal effect)
Outline: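 An ARE-responsive beta-lactamase gene stably integrated in HepG2 cells serves as reporter. After 5 h plating and 16 h compound incubation at 37 C, fluorescence of the B/G FRET substrate was measured.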

[3] = qHTS assay for small molecule agonists of the antioxidant response element (ARE) signaling pathway - cell viability counter screen (AID 743203; calls by dose curve; also: nearly all actives have a fitted effect of over 55% in size)
Outline: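 ARE-bla HepG2 cells were plated, rested 5 h at 37C/5% CO2, then exposed to compounds in DMSO for 16 h. Viability was read as CellTiter-Glo luminescence after 30 min at room temperature, in the same wells as the ARE screen.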

[4] = qHTS assay for small molecule activators of the heat shock response signaling pathway - cell viability counter screen (AID 743209); also: nearly all actives have a fitted effect of over 50% in size
Outline: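 HSE-bla HeLa cells plated overnight, then exposed to Tox21 compounds (23 nL in DMSO) for 5 h at 37 C. After the bla reporter read, CellTiter-Glo was added in the same wells and luminescence read after 30 min at room temperature.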

[5] = qHTS assay for small molecule activators of the heat shock response signaling pathway (AID 743210; active = well fitted activation curve with a large enough effect in the signal ratio in the repeat runs, with a control signal flat, not every such curve was filed as active; the % refers to the signal ratio;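 also: HeLa cells with beta-lactamase reporter driven by heat shock elements; series mostly up to about 63 µM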)
Outline: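 In HSE-bla HeLa cells, 5 h compound incubation (37 C) precedes addition of LiveBLAzer B/G substrate; after 2.5 h at room temperature, fluorescence intensity indicates reporter induction.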

[6] = qHTS assay to identify small molecule agonists of the peroxisome proliferator-activated receptor delta (PPARd) signaling pathway - cell viability counter screen (AID 743211); also: nearly all actives have a fitted effect of over 55% in size
Outline: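 PPARd-bla HEK293H cells (UAS-beta-lactamase reporter) were treated with compounds for 17 h at 37 C. Viability was then read in the same wells by CellTiter-Glo luminescence after 30 min at room temperature.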

[7] = qHTS assay to identify small molecule antagonists of the peroxisome proliferator-activated receptor delta (PPARd) signaling pathway - cell viability counter screen (AID 743213); also: nearly all actives have a fitted effect of over 50% in size
Outline: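 PPARd-bla HEK293H cells were treated with compounds plus agonist L165041 (300 nM final) for 17 h at 37 C. Viability was then read in the same wells by CellTiter-Glo luminescence after 30 min at room temperature.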

[8] = qHTS assay to identify small molecule agonists of the farnesoid-X-receptor (FXR) signaling pathway - cell viability counter screen (AID 743218); also: nearly all actives have a fitted effect of over 45% in size
Outline: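 FXR-UAS-bla HEK 293T cells exposed to compounds for 16 h at 37C. Cytotoxicity read in the same wells by CellTiter-Glo luminescence after 30 min at room temperature, following the beta-lactamase FRET read.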

[9] = qHTS assay to identify small molecule antagonists of the farnesoid-X-receptor (FXR) signaling pathway - cell viability counter screen (AID 743221; active = well fitted cell-killing curve with a large enough effect in the repeat runs, not every such curve was filed as active; also: nearly all actives have a fitted effect of over 50% in size)
Outline: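 FXR-UAS-bla HEK 293T cells were treated with test compounds plus chenodeoxycholic acid (50 uM final) for 16 h at 37 C. Cell viability in the same wells was then read as CellTiter-Glo luminescence after 30 min at room temperature.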

[10] = qHTS assay to identify small molecule that activate the aryl hydrocarbon receptor (AhR) signaling pathway - cell viability counter screen (AID 743086);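 also: HepG2 liver cells carrying the AhR DRE luciferase reporter; series mostly up to about 70 µM; nearly all actives have a fitted effect of over 45% in size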
Outline: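 Cytotoxicity counter screen: CellTiter-Fluor signal (30 min, 37 C) in 4000 HepG2 cells/well carrying the DRE-luciferase reporter, following 24 h compound exposure at 37 C.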

[11] = target: Peroxisome proliferator-activated receptor delta (Homo sapiens) (UniProt Q03181); assay: qHTS assay to identify small molecule agonists of the peroxisome proliferator-activated receptor delta (PPARd) signaling pathway (AID 743212; calls by dose curve)
Peroxisome proliferator-activated receptor delta (Homo sapiens), sequence (Q03181 whole entry, looked up): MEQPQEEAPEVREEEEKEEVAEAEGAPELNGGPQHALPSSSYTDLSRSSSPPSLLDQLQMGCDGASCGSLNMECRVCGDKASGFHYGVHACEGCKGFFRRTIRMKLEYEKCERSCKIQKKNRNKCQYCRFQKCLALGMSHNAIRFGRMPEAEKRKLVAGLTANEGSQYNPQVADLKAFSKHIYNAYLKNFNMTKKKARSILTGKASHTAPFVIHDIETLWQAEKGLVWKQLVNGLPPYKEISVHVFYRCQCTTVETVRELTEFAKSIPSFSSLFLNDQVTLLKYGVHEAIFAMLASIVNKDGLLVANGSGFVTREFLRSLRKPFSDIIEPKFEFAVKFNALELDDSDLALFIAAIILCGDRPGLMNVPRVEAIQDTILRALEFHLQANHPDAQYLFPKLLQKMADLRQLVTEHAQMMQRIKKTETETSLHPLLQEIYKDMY
Outline: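 HEK293H UAS-bla reporter cells, human PPARd system; compounds delivered in DMSO after 5 h plating, then at 37 C. Beta-lactamase FRET read, 2 h RT substrate step.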

[12] = target: Bile acid receptor (Homo sapiens) (UniProt Q96RI1); assay: qHTS assay to identify small molecule antagonists of the farnesoid-X-receptor (FXR) signaling pathway (AID 743217; active = well fitted inhibition curve with a large enough effect in the signal ratio in the repeat runs, not every such curve was filed as active; the % refers to the signal ratio)
Bile acid receptor (Homo sapiens), sequence (Q96RI1 whole entry, looked up): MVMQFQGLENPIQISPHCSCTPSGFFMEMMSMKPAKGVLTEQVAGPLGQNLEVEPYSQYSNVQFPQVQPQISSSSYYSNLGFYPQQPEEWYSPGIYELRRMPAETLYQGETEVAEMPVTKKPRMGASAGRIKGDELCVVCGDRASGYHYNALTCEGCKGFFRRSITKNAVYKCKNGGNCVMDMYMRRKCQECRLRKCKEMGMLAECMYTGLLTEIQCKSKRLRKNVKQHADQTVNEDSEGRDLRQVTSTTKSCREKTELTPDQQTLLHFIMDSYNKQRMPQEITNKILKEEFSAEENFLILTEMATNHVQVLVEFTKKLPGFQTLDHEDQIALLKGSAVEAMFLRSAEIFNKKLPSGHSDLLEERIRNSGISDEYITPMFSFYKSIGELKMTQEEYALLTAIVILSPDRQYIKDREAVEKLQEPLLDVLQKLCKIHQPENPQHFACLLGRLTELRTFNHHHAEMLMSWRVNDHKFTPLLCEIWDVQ
Outline: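 FXR-UAS-bla HEK 293T cells (beta-lactamase reporter) given compound plus chenodeoxycholic acid (50 uM final), 16 h at 37C. LiveBLAzer B/G FRET substrate added for 2 h at room temperature; fluorescence read.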

[13] = target: Bile acid receptor (Homo sapiens) (UniProt Q96RI1); assay: qHTS assay to identify small molecule agonists of the farnesoid-X-receptor (FXR) signaling pathway (AID 743220; active = well fitted activation curve with a large enough effect in the signal ratio in the repeat runs, not every such curve was filed as active; the % refers to the signal ratio)
Outline: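 Beta-lactamase reporter under UAS control in GeneBLAzer FXR HEK 293T cells (5000/well) measured with LiveBLAzer FRET substrate after 2 h at room temperature. Compound exposure lasted 16 h at 37C.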

[14] = qHTS assay to identify small molecule agonists of the vitamin D receptor (VDR) signaling pathway - cell viability counter screen (AID 743224); also: series mostly up to about 63 µM; nearly all actives have a fitted effect of over 50% in size
Outline: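 VDR-bla cells, 4 h after plating, exposed to compounds for 16 h at 37C; viability then read in the same wells as CellTiter-Glo luminescence after 30 min at room temperature, following the bla FRET read.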

[15] = target: Peroxisome proliferator-activated receptor delta (Homo sapiens) (UniProt Q03181); assay: qHTS assay to identify small molecule antagonists of the peroxisome proliferator-activated receptor delta (PPARd) signaling pathway (AID 743215; active = well fitted inhibition curve with a large enough effect in the signal ratio in the repeat runs, not every such curve was filed as active; the % refers to the signal ratio;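 also: cells stimulated with agonist L165041 at 300 nM final during compound exposure; series mostly up to about 62 µM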)
Outline: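 PPARd-bla HEK293H cells (UAS-bla reporter) preincubated 5 h, then given compound plus 300 nM final L165041 agonist for 17 h at 37 C. Beta-lactamase activity read by LiveBLAzer B/G FRET substrate fluorescence after 2 h at room temperature.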

[16] = target: Peroxisome proliferator-activated receptor gamma (Homo sapiens) (UniProt P37231); assay: qHTS assay to identify small molecule agonists of the peroxisome proliferator-activated receptor gamma (PPARg) signaling pathway (AID 743094; active = well fitted activation curve with a large enough effect in the signal ratio in the repeat runs, not every such curve was filed as active; the % refers to the signal ratio)
Peroxisome proliferator-activated receptor gamma (Homo sapiens), sequence (P37231 whole entry, looked up): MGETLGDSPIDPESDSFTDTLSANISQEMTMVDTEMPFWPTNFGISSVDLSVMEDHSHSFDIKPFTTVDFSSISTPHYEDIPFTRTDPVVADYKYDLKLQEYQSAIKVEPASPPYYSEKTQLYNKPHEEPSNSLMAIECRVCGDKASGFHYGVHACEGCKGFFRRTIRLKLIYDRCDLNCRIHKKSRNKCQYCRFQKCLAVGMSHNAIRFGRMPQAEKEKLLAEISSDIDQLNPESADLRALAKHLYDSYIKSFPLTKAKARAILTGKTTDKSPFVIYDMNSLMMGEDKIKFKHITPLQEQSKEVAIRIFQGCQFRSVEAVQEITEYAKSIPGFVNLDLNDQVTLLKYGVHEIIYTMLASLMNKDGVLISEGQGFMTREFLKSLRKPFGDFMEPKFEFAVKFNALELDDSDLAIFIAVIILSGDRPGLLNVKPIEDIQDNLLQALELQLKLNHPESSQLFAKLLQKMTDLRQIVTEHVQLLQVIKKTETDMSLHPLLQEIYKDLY
Outline: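 GeneBLAzer PPARg UAS-bla HEK293H cells were plated, rested 5 h, then exposed to compounds for 17 h at 37C. Beta-lactamase activity was read by LiveBLAzer B/G FRET substrate fluorescence after 1 h at room temperature.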

[17] = target: Vitamin D3 receptor (Homo sapiens) (UniProt P11473); assay: qHTS assay to identify small molecule antagonists of the vitamin D receptor (VDR) signaling pathway (AID 743223; active = well fitted inhibition curve with a large enough effect in the signal ratio in the repeat runs, not every such curve was filed as active; the % refers to the signal ratio)
Vitamin D3 receptor (Homo sapiens), sequence (P11473 whole entry, looked up): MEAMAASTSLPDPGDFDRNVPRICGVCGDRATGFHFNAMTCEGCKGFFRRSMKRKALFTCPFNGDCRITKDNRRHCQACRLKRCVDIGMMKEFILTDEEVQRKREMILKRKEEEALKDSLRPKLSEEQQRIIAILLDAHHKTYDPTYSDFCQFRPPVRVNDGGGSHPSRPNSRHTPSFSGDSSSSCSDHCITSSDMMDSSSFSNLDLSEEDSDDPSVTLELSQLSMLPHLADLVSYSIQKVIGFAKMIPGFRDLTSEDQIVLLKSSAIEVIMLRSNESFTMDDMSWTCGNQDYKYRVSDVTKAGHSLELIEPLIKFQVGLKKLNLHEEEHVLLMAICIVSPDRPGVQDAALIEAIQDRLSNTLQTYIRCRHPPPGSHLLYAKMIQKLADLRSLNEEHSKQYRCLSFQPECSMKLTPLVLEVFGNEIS
Outline: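 VDR-bla cells were plated, incubated 4 h at 37C, then given compound and 1alpha,25-dihydroxyvitamin D3 (3 nM final). After 16 h at 37C, LiveBLAzer B/G FRET substrate was added for 2 h at room temperature and fluorescence read.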

[18] = target: Peroxisome proliferator-activated receptor gamma (Homo sapiens) (UniProt P37231); assay: qHTS assay to identify small molecule antagonists of the peroxisome proliferator-activated receptor gamma (PPARg) signaling pathway (AID 743191; calls by dose curve; also: series mostly up to about 63 µM; nearly all actives have a fitted effect of over 30% in size)
Outline: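 Beta-lactamase reporter under UAS control in HEK293H PPARg-bla cells; compound treatment 17 h at 37C. Read-out: fluorescence intensity after 1 h room-temperature incubation with LiveBLAzer B/G FRET substrate.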

[19] = target: Vitamin D3 receptor (Homo sapiens) (UniProt P11473); assay: qHTS assay to identify small molecule agonists of the vitamin D receptor (VDR) signaling pathway (AID 743222; calls by dose curve)
Outline: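 VDR-bla cells plated 4 h at 37 C, then exposed to compounds for 16 h at 37 C. Beta-lactamase reporter activity measured by fluorescence after 2 h room-temperature loading with LiveBLAzer B/G FRET substrate.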

Structure (SMILES)	Potency [1]	Potency [2]	Potency [3]	outcome [4]	Potency [5]	Potency [6]	Potency [7]	Potency [8]	outcome [9]	outcome [10]	outcome [11]	outcome [12]	outcome [13]	Potency [14]	outcome [15]	Potency [16]	outcome [17]	Potency [18]	outcome [19]
CCCCCCn1c(=O)c2c(ncn2C)n(C)c1=O	inactive	inactive	inactive	inactive	inactive	inactive	inactive	inactive	inactive	–	–	–	–	–	–	–	–	–	–
CC(C)C[C@H](NC(=O)OCC1c2ccccc2-c2ccccc21)C(=O)O	inactive	inactive	inactive	inactive	inactive	inactive	inactive	inactive	inactive	inactive	inactive	inactive	inactive	inactive	–	–	–	–	–
O=C1Nc2ccc([N+](=O)[O-])cc2C1=O	–	–	inactive	inactive	inactive	inactive	inactive	inactive	inactive	–	inactive	–	–	–	inactive	–	–	–	–
CCN(O)CC	inactive	inactive	–	inactive	inactive	inactive	–	inactive	inactive	inactive	inactive	–	–	inactive	inactive	inactive	inactive	–	–
CC(=O)O[C@H]1CC[C@@]2(C)C(=CC[C@@H]3[C@@H]2CC[C@]2(C)C(C(C)=O)=CC[C@@H]32)C1	inactive	23.7 µM (active)	–	–	inactive	inactive	inactive	inactive	inactive	–	–	–	–	inactive	–	–	inactive	inactive	–
c1ccc(CN(CC2=NCCN2)c2ccccc2)cc1	inactive	–	inactive	inactive	inactive	–	inactive	inactive	inactive	–	–	–	–	inactive	–	inactive	–	–	inactive
CN1CCN(c2c(F)cc3c(=O)c(C(=O)O)cn4c3c2SCC4)CC1	inactive	inactive	inactive	–	inactive	inactive	inactive	inactive	inactive	inactive	–	inactive	inactive	inactive	inactive	inactive	inactive	–	inactive
O=C1CCN(c2ccccc2)N1	inactive	inactive	inactive	inactive	–	inactive	inactive	–	inactive	inactive	–	–	inactive	–	–	–	–	–	–
CCCCNc1ccc(C(=O)OCCN(CC)CC)cc1	inactive	–	inactive	inactive	inactive	inactive	–	inactive	inactive	inactive	–	–	–	inactive	inactive	inactive	–	–	inactive
CC/C=C\CCOC(=O)C(C)C	–	–	inactive	inactive	inactive	inactive	inactive	inactive	inactive	inactive	inactive	–	–	–	–	inactive	inactive	–	–
CCCOc1ccc2c(c1)CC[C@@H]1[C@@H]2CC[C@]2(C)C(OC)CC[C@@H]12 (stereo not given in full)	inactive	–	inactive	inactive	inactive	–	inactive	inactive	inactive	–	inactive	–	–	inactive	inactive	–	–	–	inactive
NC(=O)NS(=O)(=O)c1ccc(Cl)cc1	inactive	inactive	inactive	inactive	–	–	–	inactive	inactive	–	inactive	–	inactive	inactive	inactive	–	inactive	–	inactive
CCCCCCOc1ccc(N)cc1	inactive	inactive	–	–	inactive	inactive	inactive	–	inactive	inactive	–	–	inactive	–	–	inactive	inactive	–	inactive
C/C(=N\O)[C@@H](C)NCC(C)(C)CN[C@H](C)/C(C)=N/O	inactive	inactive	inactive	inactive	inactive	inactive	inactive	inactive	inactive	–	–	–	–	inactive	–	–	inactive	inactive	inactive
Cc1nc(-c2ccccn2)ncc1C(=O)Nn1cc(C)c2cc(F)ccc21	inactive	–	inactive	inactive	inactive	–	inactive	inactive	inactive	inactive	–	inactive	–	inactive	–	–	inactive	–	inactive
Nc1ccc2ccccc2c1S(=O)(=O)O	inactive	12.4 µM (active)	inactive	–	inactive	inactive	inactive	inactive	inactive	–	–	–	–	inactive	inactive	–	inactive	–	inactive
CCN(CC)CCOc1ccc(Cc2ccccc2)cc1	inactive	–	inactive	inactive	inactive	–	–	–	–	–	inactive	–	–	–	inactive	inactive	–	inactive	–
Cc1cn([C@@H]2O[C@H](CO)[C@@H](O)[C@@H]2F)c(=O)[nH]c1=O	inactive	inactive	inactive	inactive	inactive	inactive	inactive	–	inactive	–	inactive	–	–	inactive	inactive	–	inactive	–	inactive
